Screens from PubChem.
An excerpt weighted towards active compounds, which were near 11% of everything screened.
PNC assembly inh: inhibitors of perinucleolar compartment assembly; PC3M PTB-GFP, PNC prevalence imaging, 16 h; active compounds read low; activity change (PNC), negative = inhibition, % at 10 µM; hit rate 3.1% among 140,000;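 active means readout at or below -70, meaning at least 70% loss of cells showing the perinucleolar compartment, a nuclear body marking cancer cells; inconclusive means readout between -30 and a set limit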;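 further: plate controls were DMSO wells for no effect and camptothecin positive control wells for full effect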
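Read-out is percentage of cells bearing a perinucleolar compartment, from automated 20x imaging of fixed, Hoechst-stained PC3M PTB-GFP cells. Cells were seeded 4 h, then exposed 16 h to compound (23 nl of library stock) in duplicate plates.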
ALDH1A1 block: inhibitors of human aldehyde dehydrogenase 1A1; P00352; Purified ALDH1A1, NADH fluorescence, propionaldehyde substrate; Potency, µM (top dose mostly 75.3 µM), for the others: at the highest dose activity, negative = inhibition, actives largely listed as inhibitors; hit rate 7.3% among 220,000;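 further: potency means the concentration at half of the fitted maximal effect; plate controls were no enzyme wells and a reference inhibitor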
HPGD block: HPGD (human) dehydrogenase inhibition; P15428; purified HPGD, NADH fluorescence kinetic, PGE2 substrate; Potency, µM, inactives show at the top dose activity change, negative = inhibition, most hits filed as inhibitors; hit rate 4.3% among 150,000; AID 894; further: potency means the concentration at half of the fitted maximal effect
Target sequence (P15428 whole entry, looked up): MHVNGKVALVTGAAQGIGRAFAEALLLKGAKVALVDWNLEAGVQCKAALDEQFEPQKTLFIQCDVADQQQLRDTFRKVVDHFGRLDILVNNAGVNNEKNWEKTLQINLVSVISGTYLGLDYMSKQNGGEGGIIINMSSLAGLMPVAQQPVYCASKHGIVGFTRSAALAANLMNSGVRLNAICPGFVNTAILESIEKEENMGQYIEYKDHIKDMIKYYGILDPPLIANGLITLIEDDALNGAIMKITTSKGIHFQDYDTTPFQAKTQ
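NADH formation kinetics: reaction with 30 uM PGE2 and 1 mM NAD+ (final), 20 nM enzyme, Tris-HCl pH 8 with Tween 20, after 15 min compound preincubation at room temperature. Fluorescence change, last versus first of five reads.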
Active calls of the source: *; ? = inconclusive; . = not tested or not shown; [ ] = another dose, or the depositor's remark. Unless noted, the call rests on the fitted dose curve; in most records, active means well fitted inhibition curve with a large enough effect (not every such curve was filed as active); inconclusive means small, poorly fitted or top-dose-only effect, or another doubt; inactive means no such curve, though single readings can be large or run the other way. Unless noted, on the % scale 0 is the no-effect control and ±100 the full control effect.

SMILES	PNC assembly inh	ALDH1A1 block	HPGD block
CCCCCNS(=O)(=O)c1cc(C)ccc1OC	-10	-2%	-8%
Cc1cc([N+](=O)[O-])ccc1NC(=O)/C=C/c1cccs1	-112*	?	-10%
O=S(=O)(Nc1ccc(S(=O)(=O)Nc2nccs2)cc1)c1ccc2c(c1)OCCO2	2	13µM*	-20%
Cc1nc2ccccc2c(=O)n1/N=C/c1ccccc1	7	0%	0%
CN(Cc1ccccc1)S(=O)(=O)c1cccc(C(=O)O)c1	.	-4%	.
CCCNC(=S)N1CCC(C(=O)c2ccc(OC)cc2)CC1	-2	-4%	-5%
COC(=O)c1cccc(NC(=O)Nc2ccccc2OC)c1	.	4%	.
O=C(/C=C/c1ccccc1)N1CCCC1CO (configuration not stated)	.	-1%[13.5 µM]	.
Cc1ccc2c(=O)c3ccccc3n(CCCN)c2c1C	.	-8%	?
CN1CCN(S(=O)(=O)c2cccc(C(=O)Nc3sc4c(c3-c3nc5ccccc5[nH]3)CCCC4)c2)CC1	32	-1%	-16%
FC(F)(F)c1ccccc1-c1cncnc1NCCN1CCOCC1	.	15%	.
Cc1ccc(S(=O)(=O)Nc2cc(C)nn2-c2ccccc2)cc1	-10	25µM*	-7%
N#CC(c1ccc(Cl)nn1)c1ccc(Cl)cc1Cl (configuration not stated)	4	6.3µM*	-6%
CCCCn1c(O)c(N=NC(=O)c2ccccc2NS(=O)(=O)c2cccs2)c2ccccc21	48	11µM*	-13%
CC1(C)Cc2nc3sc(C(=O)O)c(N)c3cc2CS1	.	-11%	.
CN(Cc1cccs1)C(=O)/C=C/c1ccccc1[N+](=O)[O-]	.	3.2µM*	.
N#CC1=C(S)N(c2ccc(F)cc2)C(c2cccs2)NC1=O (configuration not stated)	23	3%	-6%
Cc1ccccc1OCC(=O)Nc1ccc2c(c1)C(=O)c1ccccc1C2=O	44	18µM*	-15%
O=c1cc(-c2ccccc2)oc2cccc(O)c12	.	-5%	-10%
CC(C)CN1C(=O)/C(=C(/C#N)C(=O)NC2CCCCC2)c2ccccc21	.	5µM*	.
COc1ccc(C2=CC(=O)OC(C)(c3ccccc3)O2)cc1 (configuration not stated)	21	-16%	?
CS(=O)(=O)c1ccc2c(c1)sc1nc(=O)c(/C=C3/C=CC(=O)C(O)=C3)c(N)n12	.	13µM*	.
COc1ccc(NC(=S)Nc2ccc(Oc3ccccc3)cc2)cc1	46	?	-7%
CC1CCc2c(sc3ncnc(SCC(=O)N4CCN(C(=O)c5ccco5)CC4)c23)C1 (configuration not stated)	-25	?	-15%
O=C(c1ccco1)N1CCN(C(=O)N2CCOCC2)CC1	-7	32µM*	-11%
SMILES	PNC assembly inh	ALDH1A1 block	HPGD block
O=C(CSc1cccs1)Nc1ccc2ccccc2c1	60	?	28µM*
C[N+]1(C2CCC3CCCC2C3O)CCCC1 (configuration not stated)	20	3%	-4%
CCn1c(SCC(=O)Nc2ccc(C(C)=O)cc2)nc2ccccc21	-29	-2%	-23%
O=C(/C=C/c1cccs1)Nc1nc(-c2ccccc2)cs1	15	3%	-14%
CCn1c(C)cc(/C=C2/NC(=O)N(Cc3ccccc3F)C2=O)c1C	-4	1.8µM*	?
COc1ccc(C(=O)COC(=O)C(CCSC)NS(=O)(=O)c2ccc(Cl)cc2)cc1 (configuration not stated)	?	?	-6%
CC(C)(C)C1CCc2c(sc(NC(=O)c3cccs3)c2C(N)=O)C1 (configuration not stated)	15	?	?
O=C(O)c1ccc(N/N=C/c2ccc(F)c(F)c2)cc1	?	-5%	-22%
CC1CC1C(=O)OCc1cc(=O)n2cc(Br)ccc2n1 (configuration not stated)	26	-14%	-7%
COC(=O)C1CCN(C(=O)Nc2ccccc2)CC1	.	19%	.
CCOC(=O)N1CCN(C(=O)CN(C2CCCCC2)S(=O)(=O)c2c(C)cc(C)cc2C)CC1	26	3%	-6%
Cc1ccc(NC(=S)NCc2cccs2)c(C)c1	8	7%	?
COc1cccc(C2CC(c3c(Cl)cccc3Cl)n3nc(N)nc3N2)c1 (configuration not stated)	?	5%	-9%
O=C(O)c1cccc(N2C(=O)C3CC=C(Cl)CC3C2=O)c1 (configuration not stated)	50	13%	-8%
COC(=O)N1CCC[C@@]2(CCN(c3ncccn3)C2)C1	.	-13%	-19%
COc1ccc(CSc2nnc(C)n2N)cc1[N+](=O)[O-]	.	13µM*	.
CSCSC1=C(C#N)C(c2ccccc2Cl)C(C(C)=O)=C(C)N1 (configuration not stated)	?	25µM*	?
CC(NC(=O)c1sc2cc([N+](=O)[O-])ccc2c1Cl)C(C)(C)C (configuration not stated)	0	0.56µM*	.
Cc1ccc(N2CN=C3SCC(=O)N3C2)cc1C	.	2%	.
O=C(O)CC/C(=N\NC(=O)CNC(=O)c1ccc(F)cc1)c1ccccc1	.	11%	.
c1ccc2c(c1)CC1(CCCC1)n1nnnc1-2	-21	13µM*	.
CCOC(=O)N1C2C=C(C)[C@@H]2[C@@H]2CC(=O)N21 (some centres not stated)	?	7%	-12%
O=C(O)c1ccc(CN2C(=O)CSC2=S)cc1	?	13µM*	-21%
CN(C)c1ccc(/C=N/O)cc1	.	-1%	.
C/C(=N\Nc1ccc(Cl)cc1)c1c(O)cc(C)oc1=O	.	7.9µM*	.
SMILES	PNC assembly inh	ALDH1A1 block	HPGD block
O=C(O)CSc1cccc[n+]1[O-]	4	1%	4%
CC[n+]1c(C)cc(C)n1-c1ccccc1	.	6%	.
Clc1ccc2c(c1)C(C1=NCCN1)c1ccccc1CS2 (configuration not stated)	?	14%	0%
S=c1ccss1	.	2.2µM*	6.3µM*
CC1CCCC(NC(=O)CCNS(=O)(=O)c2ccc(Br)cc2)C1C (configuration not stated)	.	-2%	.
C=CCOC(=O)C1=C(C)NC(SCC(=O)N(CC)CC)=C(C#N)C1c1ccco1 (configuration not stated)	16	?	18µM*
CO[C@H]1COC(=O)[C@@H](C)COC(=O)[C@@H](Cc2ccccc2)NC(=O)C/C=C\[C@H]1C	.	4%[13.5 µM]	.
C/C(=N/NC(=O)C(O)(c1ccccc1)c1ccccc1)c1ccc([N+](=O)[O-])o1	.	-5%	.
O=C(NCc1ccccc1Cl)C(=O)NCC1OCCN1S(=O)(=O)c1cccs1 (configuration not stated)	.	14µM*	.
Cc1c(Cl)cccc1NC(=S)N1CCN(Cc2ccc3c(c2)OCO3)CC1	1	0%	-15%
O=C1CCC(C(=O)N(c2ccccc2)C2(C(=O)NC3CCCCC3)CCCCC2)N1 (configuration not stated)	-10	7.1µM*	.
CSC(N)=NCCC[C@H](N)C(=O)O	.	4%	-5%
Cn1c(SCC(=O)N2c3ccccc3Sc3ccc(Cl)cc32)nnc1-c1ccco1	0	?	-13%
COc1ccc(C2NC(=S)N(c3ccccc3)C(C)=C2C(=O)Nc2ccccc2)cc1 (configuration not stated)	-13	2µM*	-16%
O=C(CC(c1ccccc1)c1ccco1)N1CCCCC1 (configuration not stated)	.	-5%	.
S=C(NCCCN1CCOCC1)Nc1ccc(Cl)c(Cl)c1	22	0%	-5%
c1ccc(-c2cccc(N3CC[C@@]4(CCCNC4)C3)c2)cc1	.	?	-14%
